Screening results (PubChem)
PAX8 reporter = inhibitors of PAX8-driven TPO luciferase reporter, primary screen, RMG-I cells, single concentration. actives 1.2% (n = 360,000). SteadyGlo, 24 h. inhibition, % at 12.6 µM;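 active = mean replicate inhibition at least 60% with every replicate also reaching 60%; inconclusive = only one of the two criteria is met; inactive = mean below 60% and not all replicates reaching 60%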;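 also: luciferase light reporting Pax8 driven TPO promoter activity; plate controls were median of neutral control wells for no effect and mitoxantrone controls for full effect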
EWS-Fli block = EWS/Fli-driven NR0B1 reporter inhibitors, primary screen, A673 cells, NR0B1 luciferase, luminescence, MLPCN library; viability-normalised; inhibition, % at 12.6 µM; actives 0.67% (n = 350,000); AID 651661, 2012;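 active = mean inhibition of at least 50% after viability correction, with every replicate also passing that limit; inconclusive = mean reaches 50% but only one of two replicates passes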;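 also: firefly luciferase signal divided by Alamar Blue viability fluorescence both relative to DMSO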
F508del corr = F508del CFTR correction, initial screen, CFBE line, single point. actives 0.36% (n = 350,000). CFBE cells, YFP halide quenching; stimulated with forskolin plus potentiator P3; % fluorescence drop versus neutral controls. activity (quench increase), % at 7.58 µM;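 active = mean added fluorescence quench of at least 8% versus neutral control, with both replicates also reaching 8%; inconclusive = only one of the mean or replicate conditions met; inactive = mean below 8% and not both replicates reaching 8%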;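 also: cells transiently co-express mutant CFTR-F508del with the halide-sensitive YFP; corrector assay measuring rescue of mutant channel to the surface after 24 h compound exposure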
GAA850 FXN act = FXN promoter activators, primary screen, cell-based, luciferase luminescence, HEK293 lucGAA850. HEK293 lucGAA850 FXN promoter luciferase reporter, 24 h; percent of 10 µM SAHA response. activation, % at 6 µM. actives 0.56% (n = 360,000). AID 540364, 2011;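 active = activation above the average of all compounds screened plus 3 SD, cutoff fixed separately per campaign, cut at about 7.5% in these data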;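 also: 0% = DMSO wells and 100% = 10 µM SAHA wells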
HIV Env fusion = inhibitors of HIV-1 Env-driven cell-cell fusion, primary screen, HeLa-JRFL effector, CEM21 target cells, luciferase; inhibition, % at 12.3 µM; actives 1.1% (n = 360,000);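 active = mean replicate inhibition score of at least 50 and every replicate individually at or above 50; inconclusive = only one of the two criteria met; inactive = mean below 50 and not all replicates reaching 50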;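 also: 0% = plate neutral controls and 100% = maraviroc near 300 nM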
GAA30 FXN cntr = GAA30 FXN promoter activators, confirmation, counter-screen for GAA850 frataxin promoter activator project, cell-based, luminescence, HEK293, lucGAA30, triplicate. HEK293 lucGAA30 FXN promoter luciferase, 24 h; DMSO = 0%, 5 µM ipriflavone = 100%. shares compounds with GAA850 FXN act. actives 66% (n = 1,900). AID 588350, 2011. activation, % at 6 µM;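 active = mean activation above the mean of solvent-only control wells plus 3 SD, cut at about 22% in these data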;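 also: counterscreen of GAA850 promoter hits where activity marks nonselective or luminescence artifacts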
FXN GAA850 conf = FXN GAA850 promoter activators in reporter cells, confirmation, cell-based, luminescence, HEK293 lucGAA850, triplicate. actives 86% (n = 1,900). shares compounds with GAA850 FXN act. HEK293 lucGAA850 FXN promoter luciferase reporter, 24 h; 100% = activation by SAHA. activation, % at 6 µM;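 active = mean activation above a set limit taken from the primary screen, cut at about 8% in these data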;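 also: 0% = DMSO wells and 100% = 10 µM SAHA wells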
* marks the source's active call; other numbers are inactive results; ? = inconclusive; . = no result shown; ! = not confirmed by another sample; [ ] = remark or other dose. Rows were chosen to be rich in hits. Some 2.5% of all compounds tested hit in one or more screens of this group.

SMILES	PAX8 reporter	EWS-Fli block	F508del corr	GAA850 FXN act	HIV Env fusion	GAA30 FXN cntr	FXN GAA850 conf
COc1ccc2c3c(n(C)c2c1)[C@H](CO)N(C)CC31CN(S(=O)(=O)c2cn(C)cn2)C1	.	-7.8	0.7	.	.	.	.
CC(=O)Nc1ncnc2c1c(-c1ccc(Cl)cc1)nn2C(C)(C)C	-1.9	0.8	5.1	10.8*	16.6	19.5	10.4*
CCN1C(=O)[C@H]2[C@@H](c3ccc(C)cc3)N3C(=O)N(c4cccc(Br)c4)C(=O)[C@@]3(CC(C)C)[C@H]2C1=O	-0.9	-11.5	-3.2	15.6*	104.3*	21.9*	11.4*
Cn1c(=O)c(/C=C/c2ccccc2)nc2ccccc21	-58.4	-25.2	.	8.1*	-83.4	126.9*	50.1*
CCCC(CC)Sc1nc2c([nH]1)c(=S)n(C)c(=O)n2C (centres undefined)	8.2	32.9	-1.3	15.0*	15.1	17.3	13.8*
CCOC(=O)c1c(CSc2ccccc2)n(C)c2cc(Br)c(O)c(CN(C)C)c12	8.6	6.6	2.9	18.9*	67.3*	11.2	11.8*
O=C(CCCN1CCC(O)(c2ccc(Br)cc2)CC1)c1ccc(F)cc1	7.1	13.0	1.1	-0.3	4.0	.	.
C[C@@H]1CCCCO[C@H](CN(C)Cc2ccccc2)[C@@H](C)CN([C@H](C)CO)C(=O)c2cc(NC(=O)C3CCCCC3)ccc2O1	12.8	1.6	1.4	.	-0.4[16.7 µM]	.	.
N#C/C(=C\c1cccs1)C(=O)Nc1ccccn1	-102.0	-85.2	0.3	8.9*	-129.0	106.1*	33.7*
C[C@H]1CN([C@@H](C)CO)S(=O)(=O)c2ccc(C#Cc3ccccc3)cc2O[C@H]1CN(C)C(=O)CN(C)C	.	21.7	-3.6	.	19.1[16.7 µM]	.	.
CN=C1SC(CC(=O)Nc2ccc(N3CCOCC3)cc2)C(=O)N1C (centres undefined)	.	.	.	12.8*	-59.5	15.1	3.4
Cc1cccc([C@@H]2[C@@H]3C(=O)N(Cc4ccccc4)C(=O)[C@@H]3[C@]3(Cc4ccccc4)C(=O)N(c4ccccc4)C(=O)N23)c1	-14.5	7.3	2.7	-11.2	-63.6	.	.
O=C(C[C@H]1CC[C@@H](NC(=O)Nc2ccc(C(F)(F)F)cc2)[C@@H](CO)O1)NCc1cccc(F)c1	12.9	-4.6	2.8	.	-7.0[16.7 µM]	.	.
CCOC(=O)C1CCN(C2=NC(=O)/C(=C/c3ccc(OC)c(OC)c3)S2)CC1	25.2	5.6	-1.2	4.2	13.5	.	.
CC(C)CC#Cc1ccc([C@H]2[C@@H](CO)N3C(=O)CN(C(=O)Cc4ccccc4)C[C@@H]23)cc1	.	-5.8	1.6	.	.	.	.
Oc1ccc(/C=N/N=C/c2ccc(O)c(O)c2)cc1O	24.8	35.1	-1.1	8.2*	-4.1	32.7*	16.1*
CN=C1SC(CC(=O)Nc2cccc(C(F)(F)F)c2)C(=O)N1C (centres undefined)	.	.	.	0.5	-31.6	.	.
CO[C@H]1CN(C)C(=O)c2ccc(NC(=O)C3CC3)cc2OC[C@@H](C)N(C(=O)C2CCOCC2)C[C@H]1C	-9.2	-4.8	-1.5	.	.	.	.
CN1CCN(C(=O)C[C@H]2CC[C@@H]3[C@H](COC[C@H](O)CN3C(=O)Nc3ccc4c(c3)OCO4)O2)CC1	-89.6	-46.2	-1.9	.	-10.5[16.7 µM]	.	.
O=C1C=CC(=O)N1c1ccccc1N1C(=O)C=CC1=O	?	34.5	-3.6	8.7*	-64.7	-116.6	-34.6
COCC#Cc1ccc([C@H]2[C@@H](CO)N3C(=O)CN(C(=O)Nc4ccc(F)cc4)C[C@H]23)cc1	-1.7	-1.9	-3.6	.	.	.	.
COc1ccc(CCN2C(=O)c3[nH]nc(-c4ccccc4O)c3C2c2ccccc2)cc1OC (centres undefined)	29.3	.	.	13.3*	147.4*	7.2	8.9*
C[C@@H]1CN([C@H](C)CO)C(=O)c2cccc(NC(=O)C3CC3)c2O[C@@H]1CN(C)S(=O)(=O)c1cn(C)cn1	3.7	-3.5	-0.3	.	-17.5[16.7 µM]	.	.
COc1ccc(/C=C/S(=O)(=O)NCc2ccccc2)cc1OC	0.6	-4.2	1.3	7.8*	2.2	20.4	8.2*
Cn1cnc2cc(NC(=O)c3ccc(Cl)cc3)ccc21	-118.4	-96.2	-1.5	9.3*	-54.3	95.3*	42.2*
SMILES	PAX8 reporter	EWS-Fli block	F508del corr	GAA850 FXN act	HIV Env fusion	GAA30 FXN cntr	FXN GAA850 conf
COc1cc2c(cc1OC)-c1nnnn1C(C)(C)C2	.	.	.	1.1	-89.0	.	.
CS(=O)(=O)N1CCCCN2[C@@H](CO)[C@H](c3ccc(C#Cc4ccccn4)cc3)[C@@H]2C1	-10.7	.	-0.7	.	.	.	.
O=C(NC1=NN(c2ccccc2)CC1)Nc1ccccc1F	-53.3	-35.7	1.9	8.5*	-5.8	45.5*	18.2*
C[C@H]1CN([C@@H](C)CO)C(=O)c2cc(NC(=O)CCCN(C)C)ccc2O[C@@H]1CN(C)S(=O)(=O)c1cccs1	.	0.0	-3.0	.	.	.	.
CC(C)CCOP(=O)(c1ccc(N(C)C)cc1)C(O)c1c(Cl)cccc1Cl (centres undefined)	-3.8	17.2	1.3	19.7*	75.3*	26.1*	13.5*
N#C[C@H]1[C@@H](c2ccccc2C2=CCCC2)[C@H](CO)N1C(=O)C1CCCC1	3.8	-3.4	-1.0	.	.	.	.
COC(=O)c1cn(CC(=O)N2CCC3(CC2)C(=O)NCN3c2ccccc2)nn1	2.5	3.0	-1.3	.	-6.9[16.7 µM]	.	.
CCN1CCN(c2cc3c(nn2)Oc2ccccc2N3C)CC1	-151.7	.	.	8.4*	-8.4	139.8*	42.3*
COc1ccc(C(CCNCc2ccccc2)c2ccc(F)cc2)cc1 (centres undefined)	-5.2	.	.	-3.7	-15.2	.	.
Cc1cnc(N=Nc2ccccc2)[nH]1	-19.2	-17.8	-2.4	7.7*	9.3	100.5*	27.9*
Cc1nnc(N/N=C/c2ccccc2F)n1N	20.4	1.9	-0.8	0.5	-4.7	.	.
CN1CCN(CCCNC(=O)C2CC(=O)N(C3CCCCC3)C2)CC1 (centres undefined)	.	.	.	-0.9	.	.	.
COc1ccc2c3c(n(C)c2c1)[C@@H](CO)N(CC1CC1)CC31CN(S(=O)(=O)c2cccs2)C1	15.0	-9.1	3.9	.	.	.	.
CCOC(=O)c1ccc(NC(=O)c2ccccc2)cc1	.	-83.9	2.2	8.0*	.	78.6*	33.0*
CC[C@@]12C(=O)N(c3cccc(Br)c3)C(=O)N1[C@H](c1ccc(F)cc1)[C@@H]1C(=O)N(C3CCCCC3)C(=O)[C@@H]12	9.1	3.3	2.9	8.4*	93.1*	17.7	12.1*
CC(=O)O[C@H]1CC[C@@]2(C)C(CCC3C2CC[C@]2(C)OC(=O)CCC32)C1 (some centres undefined)	-3.5	.	.	3.5	-64.4	.	.
COc1ccc(-c2oc(=O)c3cc(OC)c(OC)cc3c2/C=C/c2ccc(OC(C)=O)cc2)cc1	23.5	16.2	0.9	-0.8	-34.8	.	.
CCCNC(=O)C[C@H]1CC[C@H]2[C@@H](COc3ccc(NC(=O)C4CCOCC4)cc3C(=O)N2C)O1	-21.9	.	-1.1	.	.	.	.
Nc1ccccc1C#CC(=O)c1ccccc1	10.5	66.5*	-4.9	13.6*	-104.9	-7.7	-0.1
CC1CC(C)CN(C(=O)c2cc3cc(Br)cc(Br)c3o2)C1 (centres undefined)	-127.3	-71.4	0.5	10.1*	-58.9	61.9*	26.5*
COc1ccc(OC)c(/C=N/N(C)c2ccccc2)c1	.	.	.	7.9*	.	127.2*	43.0*
